Test results: PubChem BioAssay (NCI)
Compounds without any hit were thinned out: in the full panel of roughly 79,000, 15% have a hit. Calls of active or inactive are those of the source. Rule as the data show it: active = growth inhibition above about 70%; inactive = the rest.

Experiments:
[1] = NCI Yeast Anticancer Drug Screen. Data for the mec2-1 strain (AID 157); details: S. cerevisiae mec2-1 strain, active compounds read high
Method in brief: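 Cells of the genetically defined mec2-1 yeast strain are incubated with test compound. Inhibition of growth is calculated against vehicle-treated controls.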

[2] = NCI Yeast Anticancer Drug Screen. Data for the rad14 strain (AID 159);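 also: 0% = growth of vehicle-treated control cultures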; details: S. cerevisiae rad14 strain growth inhibition, active compounds read high
Method in brief: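 Here, inhibition of yeast growth was measured after compound exposure, using a strain with a genetic defect in DNA damage repair and vehicle-treated cultures as the reference.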

[3] = NCI Yeast Anticancer Drug Screen. Data for the sgs1 mgt1 strain (AID 161);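 also: 0% = growth of cultures given vehicle only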; details: S. cerevisiae sgs1 mgt1 strain, active compounds read high
Method in brief: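 Genetically altered yeast, compound exposure, growth inhibition relative to vehicle.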

[4] = NCI Yeast Anticancer Drug Screen. Data for the CLN2oe strain (AID 163);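 also: 0% = growth of vehicle-only control cultures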; details: S. cerevisiae CLN2oe strain, active compounds read high
Method in brief: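 Strain altered in cell-cycle control, incubated with compound; growth compared to solvent-treated controls.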

[5] = NCI Yeast Anticancer Drug Screen. Data for the cln2 rad14 strain (AID 165);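 also: 0% = growth equal to vehicle treated cultures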; details: S. cerevisiae cln2 rad14 strain, active compounds read high
Method in brief: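 The screen exposed genetically defined yeast (cln2 rad14) to test compounds and scored growth inhibition relative to vehicle-treated controls.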

[6] = NCI Yeast Anticancer Drug Screen. Data for the bub3 strain (AID 167); details: S. cerevisiae bub3 mutant strain, active compounds read high
Method in brief: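 Whole-cell yeast assay. The mutant strain was incubated with compounds, and growth inhibition was determined by comparison with vehicle-treated cells.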

[7] = NCI Yeast Anticancer Drug Screen. Data for the wt2 strain (AID 169);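 also: 0% = growth of vehicle-treated yeast cultures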; details: S. cerevisiae wt2 strain growth inhibition, active compounds read high
Method in brief: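 Steps: yeast strain treated with compound; growth recorded; inhibition calculated relative to cultures given vehicle alone.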

[8] = NCI Yeast Anticancer Drug Screen. Data for the mlh1 strain (AID 171);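 also: 0% = growth of vehicle-treated control cultures of the same strain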; details: S. cerevisiae mlh1 strain growth inhibition, active compounds read high
Method in brief: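 Yeast screen: mutant strain plus compound, growth scored against vehicle control wells.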

[9] = NCI Yeast Anticancer Drug Screen. Data for the sgs1 strain (AID 173);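 also: 0% = growth of vehicle-only control cultures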; details: S. cerevisiae sgs1 mutant, active compounds read high
Method in brief: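 Inhibition of yeast growth served as the measure. The mutant strain was treated with each compound, and growth was normalised to cultures receiving vehicle alone.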

[10] = NCI Yeast Anticancer Drug Screen. Data for the mlh1 rad18 strain (AID 175); details: S. cerevisiae mlh1 rad18 strain growth inhibition, active compounds read high
Method in brief: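 Compound-treated yeast growth, normalised to vehicle controls. Strain bears defined DNA repair mutations.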

[11] = NCI Yeast Anticancer Drug Screen. Data for the rad18 strain (AID 177); details: S. cerevisiae rad18 mutant growth inhibition, active compounds read high
Method in brief: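 Inhibition values reflect reduced yeast growth compared with vehicle-treated controls, using a strain engineered with a DNA damage repair defect.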

[12] = NCI Yeast Anticancer Drug Screen. Data for the rad52 strain (AID 147);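 also: 0% = growth of vehicle-treated control cultures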; details: S. cerevisiae rad52 mutant growth inhibition, active compounds read high
Method in brief: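 Genetically altered yeast (DNA damage repair defect) treated with compound; inhibition calculated relative to vehicle.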

[13] = NCI Yeast Anticancer Drug Screen. Data for the wt1 strain (AID 149);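 also: 0% = growth of vehicle-treated wt1 cultures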; details: S. cerevisiae wt1 strain (SPY 50644) growth inhibition, active compounds read high
Method in brief: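 Measured: growth of wt1 yeast under compound versus vehicle treatment, reported as inhibition.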

[14] = NCI Yeast Anticancer Drug Screen. Data for the rad50EPP+ strain (AID 151);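 also: 0% = growth of vehicle-treated control cultures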; details: S. cerevisiae rad50 mutant strain, active compounds read high
Method in brief: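 Strain rad50EPP+; compound exposure; % growth inhibition vs vehicle.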

[15] = NCI Yeast Anticancer Drug Screen. Data for the rad50 strain (AID 155);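 also: 0% = growth of vehicle-only cultures of the same strain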; details: S. cerevisiae rad50 strain growth inhibition, active compounds read high
Method in brief: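 Growth of the mutant yeast was measured after compound exposure and referenced to vehicle-treated cultures.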

[16] = at 5.0 µM (retest, dose inferred, filed as 0.5)
[17] = at 50.0 µM (retest, dose inferred, filed as 5.0)

Measured: growth inhibition

Nc1cc(S(N)(=O)=O)ccc1SSc1ccc(S(N)(=O)=O)cc1N
active: [2]; at 100.0 µM 89% | [8]; at 100.0 µM 75% | [9]; at 100.0 µM 82% | [10]; at 50.0 µM 73% | [11]; at 100.0 µM 78%
inactive: [1]; at 100.0 µM 63% | [2]; at 1.2 µM 1% | [2]; at 3.7 µM -7% | [2]; at 11.0 µM 3% | [2]; at 33.0 µM 12% | [3]; [16] -7% | [3]; [17] 55% | [3]; at 50.0 µM 56.6% | [4]; at 1.2 µM 1% | [4]; at 3.7 µM -1% | [4]; at 11.0 µM 2% | [4]; at 33.0 µM 13% | [4]; at 100.0 µM 49% | [5]; [16] 16% | [5]; [17] 0% | [5]; at 50.0 µM 21.7% | [6]; at 1.2 µM -1% | [6]; at 3.7 µM 3% | [6]; [16] -21% | [6]; at 11.0 µM 9% | [6]; at 33.0 µM 21% | [6]; [17] 12% | [6]; at 50.0 µM 62.3% | [6]; at 100.0 µM 67% | [7]; at 1.2 µM -1% | [7]; at 3.7 µM -1% | [7]; at 11.0 µM 4% | [7]; at 33.0 µM 27% | [7]; at 100.0 µM 54% | [8]; at 1.2 µM 4% | [8]; at 3.7 µM 4% | [8]; at 11.0 µM 12% | [8]; at 33.0 µM 28% | [9]; at 1.2 µM 2% | [9]; at 3.7 µM 9% | [9]; at 11.0 µM 26% | [9]; at 33.0 µM 53% | [10]; [16] 5% | [10]; [17] 31% | [11]; at 1.2 µM -14% | [11]; at 3.7 µM 7% | [11]; at 11.0 µM 28% | [11]; at 33.0 µM 52%

Cc1ccc(S(=O)(=O)Nc2ccc3c(c2)C(O)c2ccccc2-3)cc1 (stereo unspecified)
active: [12]; at 33.0 µM 71% | [15]; at 50.0 µM 74.5% | [3]; at 50.0 µM 89.5% | [5]; at 50.0 µM 79.4% | [6]; at 50.0 µM 83.3% | [7]; at 33.0 µM 75% | [8]; at 33.0 µM 80% | [9]; at 33.0 µM 86% | [10]; at 50.0 µM 91% | [11]; at 33.0 µM 73%
inactive: [12]; at 1.2 µM -2% | [12]; at 3.7 µM -1% | [12]; at 11.0 µM 9% | [12]; at 100.0 µM 59% | [13]; at 1.2 µM -3% | [13]; at 3.7 µM -7% | [13]; at 11.0 µM -7% | [13]; at 33.0 µM 22% | [13]; at 100.0 µM 27% | [14]; at 1.2 µM 4% | [14]; at 3.7 µM 10% | [14]; at 11.0 µM 31% | [14]; at 33.0 µM 38% | [14]; at 100.0 µM 22% | [15]; at 1.2 µM -2% | [15]; at 3.7 µM -3% | [15]; [16] -4% | [15]; at 11.0 µM 6% | [15]; at 33.0 µM 48% | [15]; [17] 10% | [15]; at 100.0 µM 42% | [1]; at 1.2 µM -5% | [1]; at 3.7 µM -3% | [1]; [16] -9% | [1]; at 11.0 µM -5% | [1]; at 33.0 µM 21% | [1]; [17] 7% | [1]; at 50.0 µM 23.1% | [1]; at 100.0 µM 33% | [2]; at 1.2 µM -2% | [2]; at 3.7 µM -3% | [2]; at 11.0 µM 4% | [2]; at 33.0 µM 38% | [2]; at 100.0 µM 23% | [3]; [16] 0% | [3]; [17] 5% | [4]; at 1.2 µM -7% | [4]; at 3.7 µM -10% | [4]; at 11.0 µM -9% | [4]; at 33.0 µM 30% | [4]; at 100.0 µM 30% | [5]; [16] -19% | [5]; [17] 23% | [6]; at 1.2 µM 0% | [6]; at 3.7 µM 0% | [6]; [16] -3% | [6]; at 11.0 µM 2% | [6]; at 33.0 µM 20% | [6]; [17] 12% | [6]; at 100.0 µM 23% | [7]; at 1.2 µM -6% | [7]; at 3.7 µM -7% | [7]; at 11.0 µM -2% | [7]; at 100.0 µM 43% | [8]; at 1.2 µM -8% | [8]; at 3.7 µM -6% | [8]; at 11.0 µM 2% | [8]; at 100.0 µM 33% | [9]; at 1.2 µM -1% | [9]; at 3.7 µM -1% | [9]; at 11.0 µM 26% | [9]; at 100.0 µM 57% | [10]; [16] -6% | [10]; [17] 40% | [11]; at 1.2 µM -3% | [11]; at 3.7 µM -4% | [11]; at 11.0 µM -4% | [11]; at 100.0 µM 51%
